The list is not random: actives were taken first. Their share in the collection is about 12%.
Sfp PPTase inh = qHTS Assay for Inhibitors of Bacillus subtilis Sfp phosphopantetheinyl transferase (PPTase); 4'-phosphopantetheinyl transferase ffp (Bacillus subtilis), Q9F4F7; Biochemical Sfp PPTase activity, qHTS; Potency, µM, usual class: inhibitors; hit rate 3.5% among 310,000; AID 1490, 2009;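 note: the enzyme is Sfp with the accession as filed and its product quenches rhodamine fluorescence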
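Step 1, compound plus 15 nM Sfp-PPTase, 15 min, room temperature. Step 2, add rhodamine-CoA (5 uM) and BHQ-2-YbbR (12.5 uM). Step 3, read 525/598 nm fluorescence at 0 and 30 min.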
HP1b chromo inh = HTS for Inhibitors of HP1-beta Chromodomain Interactions with Methylated Histone Tails; AlphaScreen HP1-beta / biotin-H3K9me3 peptide binding; Potency, µM (series often up to 114 µM), hits mostly inhibitors; hit rate 0.56% among 390,000; note: nearly all actives have a fitted effect of over 70% in size
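AlphaScreen: HP1-beta (50 nM) preformed 30 min with biotin-H3(1-18)K9me3 peptide (50 nM) in PBS pH 7.4, 0.01% Tween-20. Compound added for 30 min at RT, then streptavidin donor/nickel chelate acceptor beads (10 ug/mL) for 30 min.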
BAZ2B inh = qHTS Assay for Inhibitors of BAZ2B; Bromodomain adjacent to zinc finger domain protein 2B (Homo sapiens), Q9UIF8; AlphaScreen BAZ2B-H3K14Ac peptide displacement; Potency, µM (highest dose often 114 µM), hits mostly inhibitors; AID 504333, 2011; hit rate 4.4% among 360,000; note: nearly all actives have a fitted effect of over 60% in size
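Compounds, titrated to a top concentration of 110 uM, were incubated 30 min at room temperature with preformed BAZ2B/acetyl-K14 H3 peptide complex (50 nM each). Proximity signal was measured by AlphaScreen after 20 min with beads.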
JMJD2A Tudor inh = qHTS Assay for Inhibitors of JMJD2A-Tudor Domain; Lysine-specific demethylase 4A (Homo sapiens), O75164; AlphaScreen JMJD2A-Tudor / H3K4me3 peptide binding; Potency, µM (top dose mostly 114 µM), most hits filed as inhibitors; hit rate 4.4% among 390,000; AID 504339, 2011; note: nearly all actives have a fitted effect of over 50% in size
G9a block = qHTS Assay for Inhibitors of Histone Lysine Methyltransferase G9a | G9a H3K9 monomethylation, AlphaScreen, 2 h | Potency, µM (top dose mostly 102 µM), actives largely listed as inhibitors | Histone-lysine N-methyltransferase EHMT2 (Homo sapiens), Q96KQ7 | hit rate 8.8% among 350,000; note: nearly all actives have a fitted effect of over 75% in size
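Step 1: enzyme (final 20 nM) with compound, 15 min RT. Step 2: substrate peptide 500 nM and SAM 20 uM, 2 h RT. Step 3: anti-H3K9me1 antibody and AlphaScreen beads, 10 min, then plate read.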
L3MBTL1 block = qHTS Assay for the Inhibitors of L3MBTL1 | AlphaScreen L3MBTL1–H3K9me1 peptide binding | Lethal(3)malignant brain tumor-like protein 1 (Homo sapiens), Q9Y468 | Potency, µM (titrated, usually from 57.1 µM), hits mostly inhibitors | hit rate 0.66% among 230,000; note: nearly all actives have a fitted effect of over 60% in size
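AlphaScreen assay: L3MBTL1 (50 nM final) was preincubated 30 min at room temperature with biotinylated H3(1-15)K9me1 peptide (75 nM final), then 30 min with library compounds; streptavidin donor and nickel chelate acceptor beads (10 ug/mL final) added, 30 min dark.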
Numbers stand for hits; – = inactive; ? = inconclusive; · = not tested or not shown; [ ] = remark or other dose. Calls come from the whole dose curve; as a rule, active = well fitted curve in the direction sought with a large enough effect; inconclusive = small, poorly fitted or top-dose-only effect, or another doubt; inactive = no such curve, though single readings can be large; an effect the other way counts as inactive or inconclusive.

SMILES	Sfp PPTase inh	HP1b chromo inh	BAZ2B inh	JMJD2A Tudor inh	G9a block	L3MBTL1 block
CCN(CC(=O)NCc1ccc(F)cc1)C(=O)CN1CCN(c2ccc(OC)cc2)CC1	?	18µM	18µM	0.89µM	7.9µM	·
O=C(CN1C(=O)/C(=C/c2ccco2)SC1=S)Nc1ccc(O)c(C(=O)O)c1	50µM	–	45µM	?	25µM	·
COc1ccc(N2CCN(C(=O)c3oc4ccccc4c3NC(=O)c3ccccc3OC)CC2)cc1	·	–	–	?	5.6µM	·
CN(C)S(=O)(=O)c1cccc(C(=O)NC(=S)N(CCC#N)Cc2cccnc2)c1	45µM	–	–	–	–	·
CC(=O)N1CCCC1c1nc2ccccc2n1Cc1ccccc1 (centres undefined)	·	–	–	–	?	·
Cc1cccc(OC(C)C(=O)Nc2ccccc2C(=O)N2CCCCC2)c1 (centres undefined)	–	–	–	–	35.5µM	·
COc1cccc(NC(=O)Cn2c(=O)n(CCc3ccccc3)c(=O)c3c4c(sc32)CN(C(C)=O)CC4)c1	·	–	–	–	?	·
Cn1c2ccccc2c2nnc(SCCN3CCOCC3)nc21	–	–	–	–	50.1µM	·
Cc1ccc(NC(=O)Cn2c(CCC(=O)O)ccc2-c2cccs2)cc1	25µM	–	?	–	–	·
COc1ccc(C(=O)CSc2nnc(CNC(=O)c3ccc(OC)cc3)n2C)cc1	–	–	–	50µM	?	–
C=CCNc1oc(-c2ccc(OC)cc2)nc1C#N	–	–	–	–	56µM	–
Cc1ccc(S(=O)(=O)Nc2nc(C)c(NC(=O)OCCCl)s2)cc1	50µM	–	?	–	–[2.33 µM]	·
CCOC(=O)c1c(C)[nH]c(C)c1S(=O)(=O)N1CCCC(C(=O)N2CCN(c3ccccc3F)CC2)C1 (centres undefined)	·	–	?	?	–	·
O=C(CN1CCCCCC1)Nc1ccccc1	?	?	50µM	8.9µM	4µM	–
Cc1nnc(C)c2c(C)n(-c3ccccc3N)c(C)c12	56µM	–	–	?	–	–
NS(=O)(=O)c1ccc(NC(=S)NCCc2ccccc2)cc1	7.94µM	–	–	–	11.2µM	–
O=C(Nc1ccccc1N1CCCC1)c1ccc2c(c1)OCO2	–	–	–	–	45µM	–
CCCOc1ccc(OCCN2CCCC(C)C2)cc1 (centres undefined)	–	–	56.2µM	?	14.1µM	–
Cc1ccc(-n2nnnc2SCC(=O)NCCc2ccccc2)cc1C	·	–	–	–	–	·
N#Cc1ccc(NCCc2ccccn2)c([N+](=O)[O-])c1	–	–	–	–	·	–
Cc1cc2c(s1)c1cnn(Cc3ccc(S(C)(=O)=O)cc3)c(=O)c1n2C	·	·	·	–	·	·
Cc1cccc(C(=O)Nc2nnc(S(=O)(=O)N3c4ccccc4CC3C)s2)c1 (centres undefined)	·	–	?	–	–	·
Cc1cc(Cl)ccc1NC(=O)CN1C(=O)NC2(CCCC2)C1=O	–	–	–	–	–	·
Cn1c(=O)[nH]c(=O)c2c1nc(N1CCCCC1)n2C/C=N/Nc1ccc(C(=O)O)cc1	–	–	–	–[11.4 µM]	70.8µM	–
COc1cc(-n2c(-c3ccccc3)n[nH]c2=S)c(OC)cc1Cl	?	–	?	–	·	–
SMILES	Sfp PPTase inh	HP1b chromo inh	BAZ2B inh	JMJD2A Tudor inh	G9a block	L3MBTL1 block
O=[N+]([O-])c1ccc(C=Nc2cccc3ccccc23)s1	–	13µM	16µM	40µM	10µM	?
C#CCOCCOCCOCCNc1nc(N2CCN(C(=O)CCCCCCCCCCNC(=O)Cn3cc(C[C@@H](C)O)nn3)CC2)nc(N2CCN(C(=O)CCCCCCCCCCNC(=O)[C@@H]([C@H](C)O)n3cc(C)nn3)CC2)n1	·	–	–	–	–[2.33 µM]	–
COCc1c(C(=O)N(C)Cc2ccccc2N2CCCC2)oc2ccccc12	·	–	?	44.7µM	50.1µM	–
COc1ccc(C2=NOC(C)(c3sc(-c4ccc(Cl)cc4)nc3C)C2)cc1 (centres undefined)	·	–	·	–	·	·
COc1cccc(NC(=O)/C(C#N)=C/c2c(C)n(Cc3ccc(Cl)cc3)c3ccccc23)c1	·	–	–	–	–	·
C#CCOCCOCCOCCNc1nc(N2CCN(C(=O)CCCCCCCCCCNC(=O)Cn3cc(C[C@@H](C)O)nn3)CC2)nc(N2CCN(C(=O)CCCCCCCCCCNC(=O)[C@@H](CCSC)n3cc(CCO)nn3)CC2)n1	·	–	–	–	–[2.33 µM]	–
N.N.O=C(O)C1(C(=O)O)CCC1.[Pt]	–	·	·	·	0.63µM	·
C[C@@H]1OC(OC2CC[C@@]3(C)C(CC[C@@]4(C)C3CC=C3C5CC(C)(C)CC[C@]5(C(=O)OC5OCC(O)[C@@H](O)[C@@H]5OC5O[C@@H](C)[C@H](O[C@H]6OC(CO)C(O)C(O)C6O)C(O)C5O)C(O)C[C@@]34C)C2(C)C)C(O)C(O)[C@H]1OC1OCC(O)C(O)[C@H]1O (some centres undefined)	–	·	·	·	·	·
COCCn1c(=O)c(-c2cc(F)cc(F)c2)nc2cnc(N(C)C)nc21	–	·	·	·	–[0.501 µM]	·
Cc1cccc(C)c1OCC(=O)N/N=C/c1cc2c(cc1[N+](=O)[O-])OCO2	–	–	–	–	?	·
COc1ccc(NC2C[C@H]3CCCC(=O)N4CC[C@@H](C2)[C@@H]34)cc1 (some centres undefined)	–	·	·	·	40µM	·
O=C(CSc1nc2ccccc2s1)NNC(=S)Nc1ccc(Cl)cc1	–	–	–	–	40µM	–
Nc1nc2ccccc2n1C(=O)c1ccc(F)cc1	–	–	–	–	?	–
Cc1noc(NS(=O)(=O)c2cccc3c(N(C)C)cccc23)c1C	50.1µM	·	·	·	·	·
O=C(NCCCN1CCOCC1)c1ccc2c(=O)n(-c3ccc(F)c(Cl)c3)c(=S)[nH]c2c1	–	–	–	–	40µM	·
Fc1ccc(Cn2nnnc2C(c2ccc(Cl)cc2)N2CCSCC2)cc1 (centres undefined)	–	–	–	56.2µM	50.1µM	–
CC(=O)NNc1nc(-c2ccc(NC(C)=O)cc2)cs1	50µM	–	?	–	?	–
O=C(CCN1C(=O)/C(=C\c2cccc(Br)c2)SC1=S)NCCCN1CCOCC1	–	–	?	?	44.7µM	·
Cc1ccc(C)c(N2CCN(C(=O)C3CCN(c4nc(-c5ccc(C(C)C)cc5)no4)CC3)CC2)c1	·	–	–	–	–	·
Cc1oc2ccc(O)c(CN3CCCC3)c2c1C(=O)Nc1cccc(Cl)c1C	·	–	–	–	–	·
Cc1cc(-n2c(C)cc(C(=O)CSc3nncn3C)c2C)no1	·	–	·	–	·	–
CCc1ccc(NC(=O)CSc2nc(=O)n(Cc3ccco3)c3c2CCC3)cc1	·	–	–	–	–	·
CC(C)(C)c1nnc(N/N=C/c2cc(Br)ccc2O)n(N)c1=O	?	–	18µM	22µM	–	?

Bioassay records (PubChem)
